Screens as filed in PubChem.
TRPV1 PAM: potentiators of human vanilloid receptor 1 (TRPV1); Q8NER1; TRPV1-expressing cells, Fluo-8 calcium influx, capsaicin EC20 potentiation; potentiation, % at 8.33 µM; 320,000 tested, 0.02% active; AID 540277; in the data active = potentiation above about 80%; inconclusive = between about 30% and that limit
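TRPV1-expressing cells were cultured overnight at 35.5C and loaded with Fluo-8 calcium dye for 40 to 90 min at room temperature. After a 10 s baseline, compound was added and calcium influx was read kinetically for 3 min (ex 480/em 520 nm).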
TRHR enhancer-1: allosterically enhances the human TRH receptor | TRHR cells, fluo-8 calcium fluorescence, EC20 TRH enhancement | P34981 | AID 493056 | enhancement, % at 2 µM | 360,000 tested, 0.66% active; in the data active = enhancement above about 30%
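Enhancer read-out: after compound pinning and an initial kinetic agonist-mode read, an EC20 of TRH (10 nM final) was injected and fluo-8 calcium signal (Ex 480/Em 530) followed at 1 s/cycle for 100 cycles in TRHR-expressing cells.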
TRPV1 agonist: human TRPV1 agonism; Q8NER1; 320,000 tested, 0.19% active; AID 540275; TRPV1-expressing cells, Fluo-8 calcium influx, agonist mode; activation, % at 8.33 µM; in the data active = activation above about 80%; inconclusive = between about 30% and that limit
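Cells expressing TRPV1 were dye-loaded with Fluo-8 and read kinetically: 10 s baseline, 3 min after compound (agonist portion), then 2 min after EC20 capsaicin (allosteric enhancer portion). Calcium-bound dye fluorescence at 480/520 nm.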
TRPML1 inh: human mucolipin-1 channel inhibition; Q9GZU1; TRPML1-inducible cells, Ca2+ dye fluorescence, FDSS; stronger effect = lower value; inhibition of EC80 agonist-evoked calcium signal; activity change, negative = inhibition, % (test concentration not listed); 390,000 tested, 0.02% active; AID 624415; in the data active = activity change below about -50%; inconclusive = between about -30% and that limit;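 note: stimulus is agonist 54-4 at its EC80 concentration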
Target sequence (Q9GZU1 whole entry, looked up): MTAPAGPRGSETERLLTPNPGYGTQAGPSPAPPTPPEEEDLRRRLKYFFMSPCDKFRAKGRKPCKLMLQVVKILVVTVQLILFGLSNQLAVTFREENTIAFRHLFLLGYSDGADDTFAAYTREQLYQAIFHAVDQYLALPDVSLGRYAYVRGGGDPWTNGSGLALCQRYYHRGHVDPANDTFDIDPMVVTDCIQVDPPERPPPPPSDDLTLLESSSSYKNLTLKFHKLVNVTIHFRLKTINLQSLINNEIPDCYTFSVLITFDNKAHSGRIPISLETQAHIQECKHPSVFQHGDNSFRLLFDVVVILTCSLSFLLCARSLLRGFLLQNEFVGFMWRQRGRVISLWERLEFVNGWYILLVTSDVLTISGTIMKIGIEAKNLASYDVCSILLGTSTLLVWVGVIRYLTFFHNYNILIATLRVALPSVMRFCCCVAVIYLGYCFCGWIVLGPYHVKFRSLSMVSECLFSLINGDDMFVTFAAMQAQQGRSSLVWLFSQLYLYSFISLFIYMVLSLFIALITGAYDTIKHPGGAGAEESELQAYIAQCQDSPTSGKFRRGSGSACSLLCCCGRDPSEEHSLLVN
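TRPML1-DL cells, Tet-induced overnight (~16 h, 37 °C) at 1,500 cells/well, were loaded with Ca8 no-wash dye plus quencher for 45-90 min at room temperature. Compounds were pinned during FDSS kinetic reading; agonist 54-4 at EC80 (4 uM final) then added.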
TRPML1 ag: agonists of human TRPML1 channel; TRPML1-expressing cells, Ca2+ dye fluorescence, FDSS; activation, % (concentration not given with the values); 410,000 tested, 0.12% active; in the data active = activation above about 50%; inconclusive = mostly about 30% to 49%
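Agonist activity was taken from a 110 s kinetic Ca2+ dye read on the FDSS after pinning compounds onto TRPML1-DL cells. The cells were seeded at 1,500/well with Tet inducer, incubated about 16 h, then dye-loaded at room temperature.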
TRHR agonist-1: activates the human TRH receptor. P34981. TRHR cells, calcium flux fluo-8, FDSS agonist mode. activation, % at 2 µM. 360,000 tested, 0.18% active. AID 493084; in the data active = activation above about 30%
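TRHR-expressing cells loaded with fluo-8 calcium dye; 23 nL library compound pin-transferred, kinetic FDSS fluorescence (Ex 480/Em 530) recorded about 180 s for agonist-induced calcium release, before a 10 nM TRH EC20 addition for potentiator mode.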
TRHR enhancer-2: human TRH receptor allosteric enhancement confirmation | shares compounds with TRHR enhancer-1 | TRH receptor cell assay, enhancer confirmation qHTS | activity change, negative = inhibition, % at 46.1 µM | 970 tested, under 10 active | AID 493076;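 note: compound effect scored on response to added TRH at EC20 of 10 nM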
TRHR agonist-2: confirmation of human TRH receptor agonists; shares compounds with TRHR enhancer-1; TRHR-expressing cells, agonist activation read-out; Potency, µM (series often up to 46.1 µM), most hits filed as activators; 970 tested, 8% active; AID 493078; note: nearly all actives have a fitted effect of over 75% in size
Of the large screens only hits and unclear results are named; the others gave an inactive call (follow-up assays come after a bar, where shown). Shown are actives, neighbours in structure and some others; about 0.96% of the full set was active somewhere. Unless noted, calls come from the whole dose curve; as a rule, active = well fitted curve in the direction sought with a large enough effect; inconclusive = small, poorly fitted or top-dose-only effect, or another doubt; inactive = no such curve, though single readings can be large; an effect the other way counts as inactive or inconclusive.

COc1cc2c(NC3CCN(C(C)C)CC3)nc(N3CCCN(C)CC3)nc2cc1OCCCN1CCCC1	none (no result: TRPV1 PAM, TRHR enhancer-1, TRPV1 agonist, TRPML1 inh, TRHR agonist-1)
COc1ccc(N=C2O/C(=C/c3sc(=S)n(CC4CCCO4)c3O)N=C2C#N)cc1 (stereo not given)	TRHR enhancer-1 43 (no result: TRPV1 PAM, TRPV1 agonist) | TRHR enhancer-2 inactive | TRHR agonist-2 inactive
COc1cc2nc(N3CCCCC3)nc(NC(C)C)c2cc1OC	none (no result: TRPV1 PAM, TRHR enhancer-1, TRPV1 agonist, TRPML1 inh, TRHR agonist-1)
COc1cc(/C=C(\C#N)c2ccccn2)ccc1OCc1ccccc1Cl	none
COc1ccccc1NS(=O)(=O)c1cccc(C(=O)N/N=C/c2c(C)nn(-c3ccccc3)c2N2CCCC2)c1	none | TRHR enhancer-2 inactive | TRHR agonist-2 inactive
COc1ccccc1NC(=O)C1CCCN(c2ncnc3c2nc2n3CCCCC2)C1 (stereo not given)	none
COc1ccc(NC(=O)CNS(=O)(=O)c2ccc(Cl)cc2)cc1	TRHR enhancer-1 44 | TRHR enhancer-2 inactive | TRHR agonist-2 inactive
CCN(CC)C(=O)Cn1cc(C(=O)C(=O)NCCc2ccc(S(N)(=O)=O)cc2)c2ccccc21	none
Cc1cccc([S+](=O)([O-])NC2CCN(C#N)CC2)c1	none (no result: TRPV1 PAM, TRPV1 agonist, TRPML1 inh, TRPML1 ag)
CC(=O)Nc1cccc(C(=O)/C=C/c2ccc(/C=C/C(=O)c3cccc(NC(C)=O)c3)cc2)c1	none (no result: TRPML1 inh, TRPML1 ag)
Cc1cc2c(s1)c1cnn(Cc3ccc(F)c(C)c3)c(=O)c1n2C	none (no result: TRPV1 PAM, TRPV1 agonist, TRPML1 inh, TRPML1 ag)
Cc1sc2ccccc2[n+]1CCCC[n+]1c(C)sc2ccccc21	none (no result: TRPV1 PAM, TRHR enhancer-1, TRPV1 agonist, TRPML1 inh, TRHR agonist-1)
Cc1ccnc(NC(=O)CCC(=O)N(Cc2ccco2)C(C(=O)NC(C)C)c2ccc(F)cc2)c1 (stereo not given)	TRHR enhancer-1 43 | TRHR enhancer-2 inactive | TRHR agonist-2 inactive
COc1ccc(CCNC(=O)CSc2nc(C)nc3c2c(=O)n(C)c(=O)n3C)cc1OC	TRHR enhancer-1 45 | TRHR enhancer-2 inactive | TRHR agonist-2 inactive
CCc1cc(C(=O)N2CCCC(CCC(=O)N3CCN(c4ccccn4)CC3)C2)no1 (stereo not given)	TRHR enhancer-1 42 | TRHR enhancer-2 inactive | TRHR agonist-2 inactive
C=C1C=C(C(F)F)n2ncc(C(=O)N3CCCCC3)c2N1	none (no result: TRPV1 PAM, TRHR enhancer-1, TRPV1 agonist, TRPML1 inh, TRHR agonist-1)
Cc1ccc(N2CCN(CCc3nc4cc(NC(=O)c5ccco5)ccc4n3C)CC2)cc1	none
COc1ccc(-c2cc(C(F)(F)F)c3c(n2)sc2c(O)cc(=O)[nH]c23)c(OC)c1	TRHR agonist-1 34 | TRHR enhancer-2 inactive | TRHR agonist-2 inconclusive
CCCCc1c(O)nc(SCC(=O)NCCc2ccc(OC)c(OC)c2)[nH]c1=O	TRHR enhancer-1 41 | TRHR enhancer-2 inactive | TRHR agonist-2 inactive
CC1=Nc2ccccc2/C1=C/c1sc(=S)n(-c2cccc(C(=O)O)c2)c1O	none | TRHR enhancer-2 inactive | TRHR agonist-2 21µM
COc1ccc(/C=C2\SC(=S)N(CC3CCCO3)C2=O)cc1 (stereo not given)	none
CC1CCCN(C(=O)Cn2nnc(-c3ccc(S(C)(=O)=O)cc3)n2)C1 (stereo not given)	TRHR enhancer-1 41 | TRHR enhancer-2 inactive | TRHR agonist-2 inactive
Cc1c(NC(=O)C(C)OC(=O)c2c3c(nc4ccccc24)CCC3)c(=O)n(-c2ccccc2)n1C (stereo not given)	TRHR enhancer-1 49 | TRHR enhancer-2 inactive | TRHR agonist-2 inactive
COc1ccc(CCn2c(=S)[nH]c(=O)c3cccnc32)cc1OC	none (no result: TRPV1 PAM, TRHR enhancer-1, TRPV1 agonist, TRPML1 inh, TRHR agonist-1)
CCOCC(=O)Nc1ccc(C)c(Cl)c1	TRHR enhancer-1 62 | TRHR enhancer-2 inactive | TRHR agonist-2 inactive
NC(=O)[C@@H]1CCCN1C(=O)[C@@H](Cc1cnc[nH]1)NC(=O)[C@@H]1CCC(=O)N1	TRHR agonist-1 85 | TRHR enhancer-2 inactive | TRHR agonist-2 0.015µM
CCOC(=O)[C@H]1[C@H]2COc3ccc(C)cc3[C@@H]2N2C(=O)c3cc(C)ccc3NC(=O)[C@@]12C	none (no result: TRPV1 PAM, TRHR enhancer-1, TRPV1 agonist, TRHR agonist-1)
